Source: PubChem BioAssay AID1053125 (Broad Institute, 2014)
Potency and affinity values are given separately. A number with no mark means an inactive call.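 The calls were made as follows: active = viability loss whose fitted half-maximal concentration is at most twice the top valid tested dose; inconclusive = flat curve with 30 to 70% loss, or poor fit; inactive = the rest.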

Test: HepG2 cell cytotoxicity, dose response, cytotoxicity control, ATP luminescence, cherry-pick, set 6 (AID 1053125)
Settings: HepG2 viability, ATP luminescence (CellTiter-Glo), 72 h; series mostly up to 26 µM; activity change, negative = cytotoxicity: at the top concentration

In order of rising “activity change, negative = cytotoxicity” value:
1. CCOC(=O)c1oc2c(CN3CCN(CCO)CC3)c(O)c(CC)cc2c(=O)c1-c1nc2ccccc2s1  -18%
2. CCNC(=O)c1cc2c(=O)n3cccc(C)c3nc2n(Cc2ccc(C)cc2)c1=N  -17.9%
3. CSC1=NSC2=NC(=O)/C(=C/c3coc4ccc(O)cc4c3=O)C(=N)N12  -14.4%
4. Cc1cccn2c(=O)c3cc(C(=O)NCCc4ccccc4)c(=N)n(CCCn4ccnc4)c3nc12  -14.1%
5. CCn1c(=N)c(S(=O)(=O)c2ccccc2)cc2c(=O)n3ccccc3nc21  -12.9%
6. CCn1c2ccccc2c(=O)c2ccccc21  -12.7%
7. O=C(O)c1ccc(N2N=C(c3ccccc3)CC2c2ccccc2)cc1 (stereo not given)  -12.1%
8. CCc1cccc(OC2OC(CO)C(O)C(O)C2NC(C)=O)c1 (stereo not given)  -12.1%
9. CCN1C(=O)c2cccc3c(S(=O)(=O)N(C)C)ccc1c23  -11.1%
10. NC(=O)c1c(NC(=O)Cc2ccccc2)sc2c1CCN(Cc1ccccc1)C2  -10.1%
11. Cc1ccc(-n2nnnc2CNC(=O)C(=O)c2c[nH]c3ccccc23)cc1C  -9.06%
12. CCC(C)n1c(=N)c(C#N)cc2c(=O)n3cccc(C)c3nc21 (stereo not given)  -8.48%
13. COc1ccccc1/C=N/Nc1nc(C)cc(=O)[nH]1  -7.23%
14. CC(=O)OC[C@@H]1CN(Cc2ccccc2)C[C@H](n2cnc3c(N(C)C(C)C)ncnc32)O1  -6.77%
15. COc1ccc(C2C3=C(CCCC3=O)N(CC(=O)O)C3=C2C(=O)CCC3)cc1  -6.11%
16. CCOC(=O)c1c(C)n(C)c2ccc(OCC(O)CN3CCC(C)CC3)cc12 (stereo not given)  -5.75%
17. CC(C)CCn1c(CN2CC(C)OC(C)C2)nc2c1c(=O)n(C)c(=O)n2C (stereo not given)  -4.86%
18. Cc1oc(/N=C/c2ccc(F)cc2)c(C#N)c1C  -4.78%
19. COc1cc(/C=C(\C#N)C(=O)NC(C)C)cc(Cl)c1O  -4.17%
20. O=c1oc2cc(O)ccc2cc1S(=O)(=O)c1ccccc1  -3.94%
21. O=C(NCc1ccc(F)cc1)C1CCCN1C(=O)Nc1cccc(F)c1 (stereo not given)  -3.92%
22. N#Cc1c2ccc(OCC(N)=O)cc2n2ccccc12  -3.56%
23. O=C(c1cccc(Cl)c1)N1CCC(=O)N(C(COCc2ccccc2)Cc2ccccc2)CC1 (stereo not given)  -2.11%
24. COC(=O)C1=CN(Cc2ccc(OC)c(OC)c2)C=C(C(=O)OC)C1c1cccc(F)c1  -1.56%
25. CCN(CC)c1ccc2c(C)c(Cl)c(=O)oc2c1  -0.392%
26. Cc1cccn2c(=O)c(/C=C(\C#N)C(=O)NC3CCS(=O)(=O)C3)c(N3CCC(C(N)=O)CC3)nc12 (stereo not given)  -0.312%
27. COCCn1c(=N)c(S(=O)(=O)c2ccc(F)cc2)cc2c(=O)n3ccccc3nc21  -0.298%
28. Nn1c(SCC(=O)N2CCCC2)nnc1-c1cccs1  -0.141%
29. O=C(O)[C@@H]1CCCN1S(=O)(=O)c1cccc(S(=O)(=O)N2CCC[C@H]2C(=O)O)c1  1.12%
30. CCN(CC)c1ccc2cc(C(N)=O)c(=O)oc2c1  3.5%
31. O=C1CCc2cc(S(=O)(=O)NC(Cc3ccccc3)C(=O)NCCC3=CCCCC3)ccc2N1 (stereo not given)  5.87%
32. COCCCOc1cc(NCc2ccccc2)c2ncn(C(C)C)c2c1  5.95%
33. Cc1nc2ccc(S(=O)(=O)Nc3ccc(-c4nc5cccnc5s4)cc3)cc2s1  6.75%
34. CCOC(=O)c1cc(-c2ccccc2)sc1NC(=O)CSc1nnc(N)s1  11.4%
35. Cc1ccc(O)c(NC(=S)NC(=O)COc2ccc(Br)cc2)c1  13.5%
